36 molecules from ChEMBL document CHEMBL1157539, “Thousands of chemical starting points for antimalarial lead identification” (Nature, 2010) can be followed below.

This test relates to Plasmodium falciparum. The experiment in a line: GSK_TCMDC: Inhibition of Plasmodium falciparum 3D7 in whole red blood cells, using parasite LDH activity as an index of growth. Test compounds present at 2uM. It is filed as functional.
Turning to `CS(=O)(=O)Nc1ccc2[nH]cc(C3CCN(CC4CCC(NC(=O)/C=C/c5ccc(Cl)c(Cl)c5)CC4)CC3)c2n1` (stereo unspecified), the Inhibition was 99%.

Consider `O=C(NC1CCN(Cc2ccccc2)CC1)c1csc2nc(-c3ccc(Cl)cc3)cn12`, for which the Inhibition is recorded as 98%.

`O=C(O)C(F)(F)F.O=S(=O)(NCCN1CCCC1)c1cccc(-c2ccc(CNCc3ccc(F)cc3)cc2)c1` showed an Inhibition of 100%.

Take `O=C(Nc1ccc(C(F)(F)F)cc1)Nc1ccccc1N1CCNCC1.O=C(O)C(F)(F)F`: the Inhibition is 94%.

As for `CC(C)CCN1CCC(Oc2ccc(NC(=O)c3cccs3)cc2Cl)CC1.O=C(O)C(F)(F)F`, the Inhibition is on record as 97%.

As for `CNC(=O)c1ccccc1Nc1nc(Nc2ccc(N3CCOCC3)cc2)ncc1Cl.Cl`, the Inhibition is listed as 97%.

On to `O=C(Nc1ccc(Cl)c(Cl)c1)Nc1ccc(F)c([N+](=O)[O-])c1`, for which the Inhibition was found to be 100%.

As for `CN(CCc1ccccn1)c1cccc2c1nc(-c1cccnc1)n2CCNCc1ccccc1.O=C(O)C(F)(F)F`, the Inhibition is 90%.

`C=CCn1cc(C2CCN(CCCCNC(=O)c3sc(-c4ccc(C(F)(F)F)cc4)nc3CO)CC2)c2cc(OC)ccc21` showed an Inhibition of 91%.

Regarding `N#Cc1cccc(NC(=O)Nc2cccc(OC3CCN(Cc4ccccc4)CC3)c2)c1.O=C(O)C(F)(F)F`, the Inhibition was found to be 100%.

In turn, `COc1ccc(NCCCNc2ccnc3ccccc23)cc1` registered an Inhibition of 88%.

In turn, `COC(=O)c1cccc(CNCc2ccc(-c3cccc(-c4nc5cc(C(F)(F)F)ccc5[nH]4)c3)cc2)c1.O=C(O)C(F)(F)F` yielded an Inhibition of 100%.

In turn, `Cc1cccc2nc(-c3ccc(-c4ccc(CN5CCN(c6ccncc6)CC5)cc4)cc3)[nH]c12.O=C(O)C(F)(F)F` gave an Inhibition of 100%.

The molecule `Cl.O=S(=O)(Nc1cc2c(cc1O)CCN(C1CCC1)CC2)c1ccc(-c2ccc(F)cc2)cc1` returned an Inhibition of 100%.

Take `CCCSc1nc2c(c(=O)n1Cc1ccco1)C1(CCCCC1)Cc1ccccc1-2`: the Inhibition stood at 100%.

Molecule `CCCCC(CC)NC(=O)[C@H]1CNCCN1C(=O)CCCc1ccccc1.O=C(O)C(F)(F)F` (stereo partly specified) returned an Inhibition of 94%.

The molecule `Cc1cn(CC(=O)Nc2cccc(-c3cccc(-c4nc5cc(C(F)(F)F)ccc5[nH]4)c3)c2)c(=O)[nH]c1=O` displayed an Inhibition of 92%.

In turn, `S=C(NCCCCCN1CCC(c2c[nH]c3ccccc23)CC1)Nc1cc(Cl)cc(Cl)c1` had an Inhibition of 100%.

The molecule `CCNC(=O)Nc1cccc(-c2cccc(-c3nc4cccc(C)c4[nH]3)c2)c1` showed an Inhibition of 85%.

For `CN1C(C)(C)CC(NC(=O)c2ccc(-c3nc4cc(Cl)ccc4[nH]3)cc2)CC1(C)C`, the Inhibition was 99%.

In turn, `Cl.c1ccc(-c2ccc3c(Nc4ccc5[nH]ccc5c4)ccnc3c2)nc1` showed an Inhibition of 91%.

For `COc1ccc(C2CCN(CCCCNC(=O)c3ccc(NC(=O)c4ccc(Cl)cc4)cc3)CC2)cc1Cl`, the Inhibition is 97%.

In turn, `COc1ccccc1C(C)NCC(=O)Nc1cc(C(F)(F)F)ccc1Cl` (stereo unspecified) gave an Inhibition of 97%.

On to `Cl.O=C1CSc2ccc(CNC3CCN(CCc4c(Cl)cnc5ccc(Cl)cc45)CC3)nc2N1`, for which the Inhibition is given as 100%.

As to `COC1CCC(C(=O)Nc2ccc(-c3cccc(-c4nc5cccc(C)c5[nH]4)c3)cc2)CC1` (stereo unspecified), the Inhibition was 97%.

Turning to `OC(CNCc1ccccc1OCc1ccccc1)c1cccc(I)c1` (stereo unspecified), the Inhibition is given as 100%.

Consider `Cc1ccc(NCc2cccc(F)c2)cc1S(=O)(=O)N[C@@H]1CCN(C#N)C1`, for which the Inhibition came out at 89%.

Regarding `Cn1nc(-c2ccc(NC(=O)Nc3cc(C(F)(F)F)ccc3F)cc2)c2cnc(NCCc3c[nH]cn3)nc21.O=C(O)C(F)(F)F`, the Inhibition came to 99%.

`Cc1cccc2nc(-c3cccc(-c4cccc(C(=O)NCCc5cn(C)cn5)c4)c3)[nH]c12` registered an Inhibition of 100%.

The molecule `CCNc1cc(C(=O)N[C@@H](Cc2ccccc2)[C@H](O)CNCCc2cccc3ccccc23)cc(N2CCCC2=O)c1.O=CO` registered an Inhibition of 86%.

`COc1ccc(CNCCCCCCNCc2ccc(OC)c3ccccc23)c2ccccc12.Cl` yielded an Inhibition of 100%.

The molecule `CC(C)CCN1C(=O)C(NC(=O)Oc2ccccc2)C(=O)N(CC23CC4CC(CC(C4)C2)C3)c2ccccc21` (stereo unspecified) registered an Inhibition of 95%.

For `CC(C)CNC(=S)N1CCCN(c2nc3ccc(Cl)cc3s2)CC1`, the Inhibition was found to be 95%.

With `Cc1cc(C(=O)Nc2nc(-c3ccccn3)nc3ccsc23)no1`, the Inhibition came out at 98%.

Turning to `C=CCOC(=O)N1CCC(CNCc2cccc(-c3ccc(-c4nc5cc(C(F)(F)F)ccc5[nH]4)cc3)c2)C1.O=C(O)C(F)(F)F` (stereo unspecified), the Inhibition amounted to 100%.

Take `C=C[C@H]1CN2CC[C@H]1C[C@H]2[C@H](O)c1ccnc2ccc(OC)cc12.O.O=S(=O)(O)O`: the Inhibition worked out at 97%.
